# Assay results: the supplement of paper PMC8728848
# The full list was thinned out, with the strongest signals kept by preference.
# B1: Spy 2007 (Streptococcus pyogenes), Q99XV3 (protein)
# chain: MKKGFFLMAMVVSLVMIAGCDKSANPKQPTQGMSVVTSFYPMYAMTKEVSGDLNDVRMIQSGAGIHSFEPSVNDVAAIYDADLFVYHSHTLEAWARDLDPNLKKSKVDVFEASKPLTLDRVKGLEDMEVTQGIDPATLYDPHTWTDPVLAGEEAVNIAKELGRLDPKHKDSYTKNAKAFKKEAEQLTEEYTQKFKKVRSKTFVTQHTAFSYLAKRFGLKQLGISGISPEQEPSPRQLKEIQDFVKEYNVKTIFAEDNVNPKIAHAIAKSTGAKVKTLSPLEAAPSGNKTYLENLRANLEVLYQQLK
# Key:
# Experiment in all cases: glycan array binding signal (z-score within array); higher = stronger binding
# Conditions in all cases: glycan notation: IUPAC condensed, linker removed
# [1] = target: Fuc(a1-2)Gal(b1-4)GlcNAc
# How it was run: (§1)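 Arrays were curated from the Consortium for Functional Glycomics database, 3228 in total, and kept only where the protein sequence was available. Binding is expressed as a within-array Z-score. This score was averaged across arrays of the same protein sequence at different concentrations or buffers and across linkers, and negative values can be read as non-binding.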
# [2] = target: Fuc(a1-3)[Gal3S(b1-4)]GlcNAc
# How it was run: as §1
# [3] = target: Fuc(a1-3)[Neu5Ac(a2-3)]Gal(b1-4)GlcNAc(b1-3)GalNAc
# How it was run: as §1
# [4] = target: Gal(a1-6)Glc
# How it was run: as §1
# [5] = target: Gal(b1-4)Glc
# How it was run: as §1
# [6] = target: Gal(b1-4)GlcNAc(b1-2)Man(a1-6)Man(b1-4)GlcNAc(b1-4)GlcNAc
# How it was run: as §1
# [7] = target: Gal3S(b1-3)[Fuc(a1-4)]GlcNAc
# How it was run: as §1
# [8] = target: Gal3S(b1-4)Glc
# How it was run: as §1
# [9] = target: Gal6S(b1-4)GlcNAc6S
# How it was run: as §1
# [10] = target: GalNAc(b1-4)GlcNAc(b1-2)Man(a1-3)[GalNAc(b1-4)GlcNAc(b1-2)Man(a1-6)]Man(b1-4)GlcNAc(b1-4)GlcNAc
# How it was run: as §1
# [11] = target: GlcNAc(a1-4)Gal(b1-4)GlcNAc(b1-3)Gal(b1-4)Glc
# How it was run: as §1
# [12] = target: GlcNAc(a1-4)Gal(b1-4)GlcNAc(b1-3)Gal(b1-4)[Fuc(a1-3)]GlcNAc(b1-3)Gal(b1-4)[Fuc(a1-3)]GlcNAc
# How it was run: as §1
# [13] = target: GlcNAc(b1-4)GlcNAc
# How it was run: as §1
# [14] = target: GlcNAc(b1-4)GlcNAc(b1-4)GlcNAc(b1-4)GlcNAc(b1-4)GlcNAc
# How it was run: as §1
# [15] = target: Kdn(a2-6)Gal(b1-4)GlcNAc
# How it was run: as §1
# [16] = target: Man(a1-2)Man(a1-3)[Man(a1-6)]Man(a1-6)[Man(a1-2)Man(a1-3)]Man(b1-4)GlcNAc(b1-4)GlcNAc
# How it was run: as §1
# [17] = target: Neu5Ac(a2-3)Gal(b1-3)GlcNAc6S
# How it was run: as §1
# [18] = target: Neu5Ac(a2-3)Gal(b1-3)[Neu5Ac(a2-6)]GalNAc
# How it was run: as §1
# [19] = target: Neu5Ac(a2-3)Gal(b1-4)Glc
# How it was run: as §1
# [20] = target: Neu5Ac(a2-3)Gal(b1-4)GlcNAc6S
# How it was run: as §1
# [21] = target: Neu5Ac(a2-3)Gal(b1-4)[Fuc(a1-3)]GlcNAc(b1-3)Gal(b1-4)GlcNAc
# How it was run: as §1
binder,measurement,setting,value
B1,glycan array binding signal (z-score),[1],0.299
same,glycan array binding signal (z-score),[2],0.277
same,glycan array binding signal (z-score),[3],5.41
same,glycan array binding signal (z-score),[4],-0.074
same,glycan array binding signal (z-score),[5],-0.461
same,glycan array binding signal (z-score),[6],-0.392
same,glycan array binding signal (z-score),[7],3.35
same,glycan array binding signal (z-score),[8],-0.543
same,glycan array binding signal (z-score),[9],5.95
same,glycan array binding signal (z-score),[10],3.5
same,glycan array binding signal (z-score),[11],0.12
same,glycan array binding signal (z-score),[12],3.22
same,glycan array binding signal (z-score),[13],-0.446
same,glycan array binding signal (z-score),[14],4.65
same,glycan array binding signal (z-score),[15],-0.715
same,glycan array binding signal (z-score),[16],-0.649
same,glycan array binding signal (z-score),[17],-0.663
same,glycan array binding signal (z-score),[18],1.08
same,glycan array binding signal (z-score),[19],0.127
same,glycan array binding signal (z-score),[20],1.47
same,glycan array binding signal (z-score),[21],0.479
